# Compound activity as filed in PubChem BioAssay.
# Shiga toxin inh – A qHTS for Small Molecule Inhibitors of Shiga Toxin; Vero cells, Shiga toxin protein synthesis inhibition reporter; actives 9.2% (n = 290,000); inhibition, % at 38.7 µM; in the data active = inhibition mostly above about 28%, no sharp cut-off; inactive = mostly below about 43%; also: 0% is about no effect
# HCV inh – qHTS Assay for Inhibitors of Hepatitis C Virus (HCV) | Huh7.5.1 HCVcc-Cre infection, luciferase reporter, 44 h | Potency, µM (series often up to 41.8 µM), for the others: top-dose activity change, negative = inhibition, most hits filed as inhibitors | actives 3.4% (n = 340,000); also: potency is read from the fitted curve at half-maximal effect; % is scaled to controls: 0 for no effect and ±100 for the full control effect
#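 Cells (1,000/well) were plated 4 h before compound, then infected with HCVcc-Cre virus (~0.5 moi). After 44 h further culture, infection was read as luciferase luminescence following a 15 min substrate incubation at room temperature.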
# Pf growth 96h – Primary qHTS for delayed death inhibitors of the malarial parasite plastid, 96 hour incubation. P. falciparum luciferase reporter growth, 96 h. Potency, µM (top dose mostly 28.7 µM), for the others: at the top dose activity change, negative = inhibition, most hits filed as inhibitors. actives 6.9% (n = 320,000); also: potency is read from the fitted curve at half-maximal effect; % is scaled to controls: 0 for no effect and ±100 for the full control effect
#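 Two-generation exposure (96 h) targets delayed-death phenotype. Reporter parasites carrying integrated firefly luciferase, in red cells at 2% hematocrit and 0.05% parasitemia final, kept at 37 C, 5% CO2; luminescence loss indicates inhibition.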
# Pf growth 48h – Primary qHTS for delayed death inhibitors of the malarial parasite plastid, 48 hour incubation; Potency, µM (titrated, usually from 28.7 µM), for inactives: at the highest dose activity change, negative = inhibition, most hits filed as inhibitors; actives 5.9% (n = 310,000); AID 504832, 2011; P. falciparum luciferase growth in erythrocytes, 48 h; also: potency is read from the fitted curve at half-maximal effect; % is scaled to controls: 0 for no effect and ±100 for the full control effect
#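 Read-out is firefly luciferase luminescence from an integrated reporter in P. falciparum, so falling signal marks reduced parasite growth. Infected erythrocytes were at 2% hematocrit and 0.1% parasitemia (final) in Albumax-supplemented RPMI 1640.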
# HCMV antiviral – qHTS Assay for inhibitors of the human cytomegalovirus (HCMV) | activity change, negative = inhibition, % at 57.5 µM | HFF cells, HCMV-luciferase reporter, 72 h; stronger effect = lower value | actives 4.5% (n = 410,000); in the data active = activity change below about -60%; inconclusive = no clear call, values can overlap the other calls; inactive = above about -39%; also: % is scaled to controls: 0 for no effect and ±100 for the full control effect
#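 Screen run at 2 compound doses on HFFs infected with reporter HCMV, MOI 1 PFU/cell. Luciferase activity from cell lysates at 72 h post infection gave inhibition relative to buffer-only and Salinomycin wells.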
# Cycloheximide cs – Cycloheximide Counterscreen for Small Molecule Inhibitors of Shiga Toxin. cell reporter, cycloheximide protein synthesis inhibition counterscreen. max response, %. actives 12% (n = 300,000). AID 2314, 2010; in the data active = max response mostly above about 13%, no sharp cut-off; inactive = mostly below about 14%; also: read at 38.3 µM for the half of the compounds with a filed dose; 0% is about no effect
# The depositor's hits bear a star; i = inactive; ? = inconclusive; / = no result given; [ ] = remark or other dose. Sampled rows, rich in hits. Any-hit rate of the full collection: about 21%. Unless noted, calls follow the shape of the dose curve; as a rule, active = well fitted inhibition curve with a large enough effect; inconclusive = small, poorly fitted or top-dose-only effect, or another doubt; inactive = no such curve, though single readings can be large or run the other way.
SMILES,Shiga toxin inh,HCV inh,Pf growth 96h,Pf growth 48h,HCMV antiviral,Cycloheximide cs
CCCCOc1ccc(C(=O)NCCCC(=O)N2CCCCC2)cc1,13,10%,-5%,?,-11,-2
O=C(NCCNc1ccnc2cc(Cl)ccc12)c1ccccc1F,-4,13µM*,5%,0.47µM*,-62*,1
O=Cc1ccc(-c2ccc(C(=O)O)cc2)o1,88*,-7%,18%,3%,-11,35*
O=C(Nc1ccc(N2CCOCC2)c(Cl)c1)c1cc(F)c(F)cc1Cl,27,?,/,16%,-40,19*
Cc1ccc(-c2nnc(N(C)C(=O)c3cccnc3)s2)cn1,16,-9%,1%[5.75 µM],32%,-7,10
O=C1c2cccc3c(N4CCOCC4)c([N+](=O)[O-])cc(c23)C(=O)N1c1cccc2ccccc12,1,-7%,10µM*,?,-3,-4
O=C(CSc1nnc(NC(=O)NC2CCCCC2)s1)Nc1ccccc1F,/,/,/,/,71,/
Cc1cc(Cl)nc(-c2ccccc2)n1,-17,11%,i,34%,?,1
COC(=O)[C@@]1(Cc2ccc(F)cc2)[C@H]2c3cc(C(=O)N(C)C)n(CCc4ccccn4)c3C[C@H]2CN1C(=O)c1ccccc1,-16,15%,3.3µM*,2.6µM*,9,-3
CCCSC1=C(C#N)C(c2ccccc2C)CC(=O)N1 (stereo not drawn),-3,-12%,16%,?,-99*,-7
COc1ccc(N2CCN(C(=O)CCc3ccccc3OC)CC2)cc1,5,0%,-14%,/,-22,-3
CCOc1ccccc1NC(=S)N1C2CCC1CC(NC(=O)NC13CC4CC(CC(C4)C1)C3)C2 (stereo not drawn),4,-28%,?,?,-12,6
CCOc1ccc(Br)cc1S(=O)(=O)Nc1cccc(-c2ccc(OC)nn2)c1,/,/,/,/,17,/
CCc1ccc(C(=O)C[n+]2cccc3cc(OC)ccc32)cc1,-5,?,0%,?,-29,2
Cc1nc(SCC(=O)NCc2ccco2)c2c(=O)n(C)c(=O)n(CC(C)C)c2n1,-19,/,?,?,/,-2
Fc1ccccc1N1CCN(CCCc2ccccc2)CC1,12,6%,12µM*,0%,-35,-3
O=C(Nc1cnccn1)c1csc2ccccc12,111*,8%,1%[5.75 µM],79%,59,27*
CCOc1ccc(C(=O)N2CCN(Cc3ccccc3)CC2)cc1,8,-5%,?,-19%,18,17
O=C(NC(CC(=O)N1CCN(c2ccc([N+](=O)[O-])cc2)CC1)c1ccccc1)c1ccccc1Cl (stereo not drawn),18,?,12µM*,?,-23,-4
CCN(CC)C(=O)C1=C(C)N(CCCOC)C(=O)C(CC(=O)NC2CCCC2)C1 (stereo not drawn),/,/,/,/,-16,/
CC(C)CN1CCc2nc(N3CCN(c4ncccn4)CC3)ncc2C1,/,/,/,/,29,/
CCOc1cc(CNC(CC)CO)ccc1OCC(=O)Nc1cccc(C(F)(F)F)c1 (stereo not drawn),-11,1.1µM*,?,-14%,-37,-5
O=C(CSc1cccc[n+]1[O-])N1CCCc2ccccc21,15,5%,-15%,13%,?,23*
O=C(CN1C(=O)COc2ccccc21)N1CCc2ccccc21,-18,3%,1%,-13%,48,-3
Cc1ccc(CCNC(=O)C2CCCN(C(=O)N(C)C)C2)cc1 (stereo not drawn),-4,21%,-6%,/,20,-2
COc1ccccc1NC(=O)c1ccc(Cl)c(S(=O)(=O)NCc2ccco2)c1,/,?,?,?,0,/
CC(=O)c1ccc(NC(=O)c2cccs2)cc1,125*,-1%,208%,/,9,54*
